Among all 48,000 compounds or so, about 13,000 (27%) showed an effect of 50% or more. Some of the results follow.

In the experiment the test system is Wolbachia pipientis. Description: Anti-Wolbachia Cell-Based Screen. It counts as functional. To be noted: 5 µM. Also on record: scale not given: in the data most compounds retested in dose-response had high values.
As to `NS(=O)(=O)CCN1CCOC(c2ccc(Cl)cc2)C1` (stereo not drawn), the “Percent Effect” value came out at -9.973%. On to `Cc1ccnc2c1NC(=O)CN2C(=O)CCc1ccccc1`, for which the “Percent Effect” value is reported as 5.988%. Take `CCN(CC)Cc1cc(C(=O)N2CC[C@@]3(O)CCCC[C@H]3C2)c(C)o1`: the “Percent Effect” value is -6.043%. Turning to `COC(C(=O)N1CCCN(Cc2cscn2)CC1)c1ccccc1` (stereo not drawn), the “Percent Effect” value turned out to be -16.29%. As to `COCCN1C(=O)CC[C@@H]2[C@H]1CCN2Cc1ccc(C)s1.O=C(O)C(F)(F)F`, the “Percent Effect” value stood at 3.422%. In the case of `COCC(=O)N1CCC2(CC1)COC(COCc1ccccn1)C2.O=C(O)C(F)(F)F` (stereo not drawn), the “Percent Effect” value is on record as -3.538%. Under `O=C(CCc1nccs1)N1CCCC(n2cccn2)C1` (stereo not drawn) stands 73.36%; under `CN(C)CCN1CCCC12CCN(C(=O)c1ccoc1)CC2.O=C(O)C(F)(F)F.O=C(O)C(F)(F)F`, 109.3%; under `CCCn1nc(-c2nc(C3CC3)no2)ccc1=O`, -1.199%. `O=C(NC1CCCCC1)c1ccc(Oc2ccc3nncn3n2)cc1`: the “Percent Effect” value was 113.3%. On to `CC(=O)N1CCc2[nH]cnc2C12CCN(C(=O)CCn1cccn1)CC2`, for which the “Percent Effect” value is given as -18.33%. For the compound `CCC(C)N(Cc1ccncc1)C(=O)CCC(=O)OC` (stereo not drawn), the “Percent Effect” value is recorded as -41.55%. With `Cc1cncc(C2CCN(Cc3cccn3C)CC2)n1`, the “Percent Effect” value is on record as 121.9%. Consider `CC(C)[C@@H]1CN(Cc2ccccc2C#N)C[C@H]1N(C)C`, for which the “Percent Effect” value is recorded as 11.57%.

For `COc1ccc(-c2noc(CN3CCOCC3C)n2)cc1OC` (stereo not drawn), the “Percent Effect” value is -3.831%. On to `CC(C)N1CC[C@H](c2nnc(Cc3c[nH]c4ccccc34)o2)C1`, for which the “Percent Effect” value came out at -6.101%.

Regarding `COc1ccc(S(=O)(=O)N2CCOC[C@H](Oc3cnccn3)C2)cc1`, the “Percent Effect” value is -5.156%. Regarding `CCOC(=O)COc1ccc(C(C)=O)c(O)c1`, the “Percent Effect” value came out at 95.41%.

For the compound `O=C(c1cnc2n1CCCC2)N1CCCC1`, the “Percent Effect” value is recorded as 17.49%. For `O=C(Nc1nnn[nH]1)c1ccc(-n2cccc2)c(F)c1`, the “Percent Effect” value was -12.4%. In the case of `CCC(=O)N1C[C@@H]2CCN(c3cnccn3)C[C@@H]2C1.O=C(O)C(F)(F)F`, the “Percent Effect” value turned out to be 109.3%. As to `Cc1cc(NC(=O)NCc2ccccn2)n(C)n1`, the “Percent Effect” value is 11.39%. Under `CCC(=O)Nc1cccc(OCC(=O)N2CC=CC2C(C)C)c1` (stereo not drawn) stands 89.02%; under `Cc1ccc(C)c(-n2nnnc2SCN2CCCCC2=O)c1`, -6.055%.

As to `Cl.Cl.Cn1cc(CN2CCc3c(CNC(=O)C4CC4)cncc3C2)cn1`, the “Percent Effect” value is -6.421%. For `Cc1ccc(-n2nnc(C(=O)NCC3(CO)CC3)c2C2CC2)cc1`, the “Percent Effect” value is listed as 112.7%. In the case of `O=C(c1cccc(F)c1)N1CCc2ncc(Cn3cccn3)n2CC1`, the “Percent Effect” value came out at 90.68%. The value for `CN(Cc1cc(Br)cn1C)C(=O)c1cccnc1` was -11.61%; that for `CN(CCCNC(=O)N1CCCC1c1ccsc1)c1ccccn1` (stereo not drawn) was 7.927%; that for `CCCNC(=O)CCC(=O)Nc1ccc(-n2cncn2)c(F)c1` was -8.923%.

`COc1cc(CNCc2ccnc(N3CCOCC3)c2)cc(Cl)c1OC`: the “Percent Effect” value is reported as -1.055%. As to `CS(=O)(=O)N1C[C@@H]2CC[C@H](C1)N(CCC(=O)NCc1ccco1)C2`, the “Percent Effect” value came out at 6.139%. As for `COc1ccc(Cl)cc1CNCCCn1ccnc1`, the “Percent Effect” value is reported as 10.95%. The value for `CC(C)COCCC(=O)NCCC(=O)N1CCN(c2ccccn2)CC1` was 140.4%; that for `Cc1nc(CN2Cc3nccn3CC(COCC3CC3)C2)cs1.O=C(O)C(F)(F)F` (stereo not drawn) was -7.932%. Turning to `CC(C)N(C)CC(=O)Nc1ccc(-n2ccc(C(N)=O)n2)cc1`, the “Percent Effect” value is -7.566%. For `Cc1nnc([C@@H]2CCO[C@@H]3CCN(C(=O)Cc4ccccn4)C[C@@H]32)o1`, the “Percent Effect” value was -1.99%. Take `COCCN1C[C@@H]2CN(Cc3ccsc3)CCC[C@]2(C(=O)O)C1.O=C(O)C(F)(F)F.O=C(O)C(F)(F)F`: the “Percent Effect” value is reported as 4.755%. As to `Cc1nc(C)c(C(=O)N2CCc3ccc(F)cc3C2C)o1` (stereo not drawn), the “Percent Effect” value was 2.437%. Take `Cc1cc(C)nc(CCNC(=O)C(c2ccc(F)cc2)N(C)C)n1` (stereo not drawn): the “Percent Effect” value was 7.326%. As to `CCOc1ccnc(N2CCN(C(=O)c3cccnc3O)CC2)n1`, the “Percent Effect” value is given as -0.2095%. On to `CCn1nc(C)c(C(=O)N2C[C@@H](CN(C)CCOC)[C@@H](CO)C2)c1C`, for which the “Percent Effect” value is 114%.

In the case of `C1CC1c1nsc(N2CCN(C3CC3)CC2)n1`, the “Percent Effect” value is reported as -1.801%.

On to `CCS(=O)(=O)N1CCc2nc(N3CCOCC3)nc(N(C)C)c2CC1`, for which the “Percent Effect” value is listed as -7.887%. Turning to `CCC(NC(=O)c1cc(CC(C)C)nn1C)c1cccc(C)n1` (stereo not drawn), the “Percent Effect” value was found to be -23.09%. With `O=C1CC2(CCSC2)C(=O)N1CCCc1ccccc1` (stereo not drawn), the “Percent Effect” value is on record as -8.478%. As for `COCc1noc(Cn2c(C3CC3)nc3ccccc32)n1`, the “Percent Effect” value came to 95.56%. `Cc1ccc(-c2noc(CN3CC(n4cc(C)cn4)C3)n2)cc1`: the “Percent Effect” value is reported as 109%. The value for `Nc1ccc(C(=O)N2CCC(Oc3cccc(C(F)(F)F)c3)CC2)cn1` was -4.227%; that for `CCCc1nnc(SCC(=O)Nc2cc(C(C)(C)C)nn2C)[nH]1` was 5.759%; that for `CN(Cc1ccccn1)c1nccc(N2CCN[C@H]3CS(=O)(=O)C[C@H]32)n1` was -6.376%. For `Cc1nn(CC(=O)NCC2(C(N)=O)CCOCC2)c(C)c1Cl`, the “Percent Effect” value is 113.9%. Under `Cc1cc(CN(C)C(=O)c2ccc(F)cc2F)no1` stands 11.87%; under `Cn1cnc(S(=O)(=O)NCCN2CCCCCC2)c1Cl`, 104.3%.

For the compound `CC(C)(C)CC(=O)N1[C@@H](c2ccco2)[C@@H](CO)C[C@]12CCCCNC2=O`, the “Percent Effect” value is recorded as 102.1%.

In the case of `Cc1nc(COC[C@@]23CCC[C@@H]2CN(Cc2cnn(C)c2)C3)cs1`, the “Percent Effect” value is 93.55%. Consider `Cc1n[nH]cc1CNCC1(c2ccccc2Cl)CCOCC1`, for which the “Percent Effect” value is 10.52%. As for `O=C(C1CCCC1)N1CC2(CCN(C3COC3)C2)OCc2ccccc21` (stereo not drawn), the “Percent Effect” value was found to be 114.9%. In the case of `COC[C@@H]1CC[C@H]2[C@H](CCN2C(=O)c2ccncc2F)O1.O=C(O)C(F)(F)F`, the “Percent Effect” value turned out to be -6.773%. For the compound `Cl.Cl.Cn1cc(C(=O)NCc2cncc3c2CCN(c2ccccn2)C3)cn1`, the “Percent Effect” value was found to be 91.67%. In the case of `COc1ccc(C(=O)N2C[C@@H](O)[C@H](NCc3cnc(C)cn3)C2)cc1`, the “Percent Effect” value is given as 111.7%.

As for `CCCNC(=O)CNc1ccc(C(=O)N2CCCCC2C)cc1C` (stereo not drawn), the “Percent Effect” value is listed as -8.167%. For the compound `N#Cc1cccc(N2CCCC3(C2)CN(c2ncccn2)CCO3)n1.O=C(O)C(F)(F)F` (stereo not drawn), the “Percent Effect” value was -0.7909%. With `Cc1ccccc1C(C)CC(=O)N1CC[C@H](O)C1` (stereo partly drawn), the “Percent Effect” value came to -9.659%. Under `Cc1nc(C)c(C)c(NCCSCc2[nH]cnc2C)n1` stands -16.36%.

With `CC(=O)c1ccc(CN2CC(Oc3ccccc3C)C2)cc1`, the “Percent Effect” value is recorded as 1.561%. Under `Cc1cccc2c1nc(CCO)n2-c1ccc(NS(C)(=O)=O)nc1` stands -11.32%; under `O=C(Cn1ccc2c(Cl)cccc21)Nc1nc[nH]n1`, 213.7%. On to `O=C(NCc1csc(-c2cccs2)n1)C1NCCc2[nH]cnc21` (stereo not drawn), for which the “Percent Effect” value turned out to be -2.948%. Under `c1ccc(-c2nc(CN3CCCC(Cn4cncn4)C3)co2)cc1` (stereo not drawn) stands 5.722%; under `CNc1nc(C)c(C(=O)N2CCCCC2CCc2ccccc2)s1` (stereo not drawn), -0.1409%; under `CCc1nn(C)c(Cl)c1CN1CCC(Cc2nncn2C)CC1`, 1.908%.

For the compound `CS(=O)(=O)N1CCCn2nc(CNc3ncccn3)cc2C1`, the “Percent Effect” value is on record as -7.874%.

For `Cc1cc(C2CCCN2C(=O)COc2ccc(CC#N)cc2)no1` (stereo not drawn), the “Percent Effect” value turned out to be -10.78%. As to `CN1C(=O)C(c2ccccc2)CC12CCN(CCO)CC2.O=C(O)C(F)(F)F` (stereo not drawn), the “Percent Effect” value is 95.45%.

`Cc1ccc(CN2CCC3(CCCC(=O)N3)CC2)s1.O=C(O)C(F)(F)F`: the “Percent Effect” value was -45.29%. `CC(C)n1ccnc1C1CCN(C(=O)N2CCCC2)CC1`: the “Percent Effect” value is -25.38%. Consider `CCOC(=O)C1(Cc2cccc(OC)c2)CCN(Cc2ccon2)CC1`, for which the “Percent Effect” value is reported as 2.808%. The value for `CC(C)c1nc(CNc2ccc(CNS(C)(=O)=O)cc2)cs1` was -10.73%. As for `COc1ccc2[nH]cc(C(=O)N3CC[C@H](CO)[C@@H](O)C3)c(=O)c2c1`, the “Percent Effect” value is reported as 6.79%. Consider `CCc1cn[nH]c1C1CCN(C(=O)c2cccc(O)c2C)CC1`, for which the “Percent Effect” value came out at -3.715%. As for `CCCn1nnnc1CN(c1ccc(C)cc1)C(C)C`, the “Percent Effect” value is on record as 3.327%. On to `CC(NC(=O)Nc1ccc(S(C)(=O)=O)cc1)c1ccc2c(c1)CC(=O)N2` (stereo not drawn), for which the “Percent Effect” value is 11.72%.

On to `Cc1nc(C(=O)N2CCOC(Cc3ccccc3)C2)co1` (stereo not drawn), for which the “Percent Effect” value is given as 119.2%. For the compound `c1ccc2oc(CN3CCOC(Cn4cccn4)C3)nc2c1` (stereo not drawn), the “Percent Effect” value is 90.04%. With `COc1cccc2c1OCC(C(=O)N1CCN(CCS(C)(=O)=O)CC1)C2` (stereo not drawn), the “Percent Effect” value is recorded as -9.844%.

`CCn1nc(C(=O)N2CCCC2c2noc(C)n2)ccc1=O` (stereo not drawn): the “Percent Effect” value is reported as 2.469%. Take `O=C(Cn1ccnc1)N1C[C@@H]2CC[C@H](Oc3ccccc3Cl)[C@@H]2C1`: the “Percent Effect” value is -8.109%. With `CC(C)C(O)CCNC(=O)Nc1cc(F)ccc1-n1cccn1` (stereo not drawn), the “Percent Effect” value is -1.867%. On to `CN(C)CCCNC(=O)c1cc(Br)c2c(c1)OCCO2`, for which the “Percent Effect” value is on record as -6.944%. For `O=C(Cn1cccnc1=O)NC(Cc1ccsc1)c1nccs1` (stereo not drawn), the “Percent Effect” value is listed as 149.8%. Under `Cc1ccccc1C(=O)NCC(O)c1ccc(F)c(F)c1` (stereo not drawn) stands -57.78%; under `Fc1cccc(-c2nnn3c2COC(CNc2ncccn2)C3)c1` (stereo not drawn), -1.841%.

Regarding `CC(C)=CCCN1CCN(C)C2(CCC(=O)N(C)CC2)C1` (stereo not drawn), the “Percent Effect” value is reported as 4.747%.

`CNC(=O)CN1CCOCC2(CCCN(Cc3ccsc3)C2)C1.O=C(O)C(F)(F)F.O=C(O)C(F)(F)F` (stereo not drawn): the “Percent Effect” value is 99.42%.

Regarding `c1cnn(C2CN(Cc3nc(-c4ccsc4)no3)C2)c1`, the “Percent Effect” value turned out to be -8.892%. In the case of `Cn1cc(-c2ncnc3c2CCN(C(=O)N2CCOCC2)CC3)cn1`, the “Percent Effect” value is reported as -0.924%. In the case of `O=C(NC[C@H]1O[C@H](Cc2cc(-c3ccccn3)on2)CC[C@@H]1O)C1CC1`, the “Percent Effect” value was determined as -6.652%.

Values taken from ChEMBL document CHEMBL3988442, “University of Dundee, Small-Polar-MMV Screening Library” (2021).
